Experiment [1] in a line: Caspase-3/7 induction in HepG2 cells by small molecules, qHTS assay (AID 1346978). Note: nearly all actives have a fitted effect of over 15% in size. In outline: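 Wild-type HepG2 cells, 2,000/well, settled 5 hr at 37 C and 5% CO2, then compound-treated for 17 hr; caspase-3/7 activity read by luminescent Caspase-Glo 3/7 after 30 min at room temperature.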
(Quantitative high-throughput screening tests each substance at several concentrations.)

Experiment [2] can be described thus: Caspase-3/7 induction in CHO-K1 cells by small molecules, qHTS cell viability counter screen (AID 1346979). Note: nearly all actives have a fitted effect of over 35% in size. In outline: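 Cells (CHO-K1, wild type) are plated at 1,500 per well and incubated 5hr. Test compounds in DMSO are then pinned in, followed by 16hr at 37C and 5% CO2. Viability is read by CellTiter-Fluor fluorescence after 1hr.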
Experiment [3] is described as follows: Caspase-3/7 induction in CHO-K1 cells by small molecules, qHTS assay (AID 1346980). Note: nearly all actives have a fitted effect of over 15% in size. In a few lines:
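Wild-type CHO-K1 cells exposed to compounds for 17hr at 37 C, 5% CO2. Caspase-3/7 activity then measured by Caspase-Glo 3/7 luminescence after 30min at room temperature.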

Experiment [4] is described as follows: Caspase-3/7 induction in HepG2 cells by small molecules, qHTS cell viability counter screen (AID 1346981). Note: series mostly up to about 92 µM; nearly all actives have a fitted effect of over 30% in size. In outline: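 In this quantitative HTS counter screen, compounds delivered in DMSO were left on unmodified HepG2 cells for 16 hr at 37 C. Viability was then determined fluorometrically with CellTiter-Fluor, in parallel with caspase-3/7 induction in the same wells.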

In experiment [5] the target is Cytochrome P450 2D6 (Homo sapiens) (UniProt P10635). Nature of the experiment: Cytochrome P450 Family 2 Subfamily D Member 6 (CYP2D6) small molecule antagonists: luciferase reporter qHTS assay (AID 1671196). Note: nearly all actives have a fitted effect of over 50% in size. Note: potency is the fitted concentration of half-maximal effect. In outline: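 Test chemicals meet CYP2D6 plus proluciferin substrate (10 min, RT); NADPH regenerating solution then drives turnover for 1 h. Detection reagent halts the reaction; luminescence measured after 20 min.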
Sequence of Cytochrome P450 2D6 (Homo sapiens) (P10635 whole entry, looked up): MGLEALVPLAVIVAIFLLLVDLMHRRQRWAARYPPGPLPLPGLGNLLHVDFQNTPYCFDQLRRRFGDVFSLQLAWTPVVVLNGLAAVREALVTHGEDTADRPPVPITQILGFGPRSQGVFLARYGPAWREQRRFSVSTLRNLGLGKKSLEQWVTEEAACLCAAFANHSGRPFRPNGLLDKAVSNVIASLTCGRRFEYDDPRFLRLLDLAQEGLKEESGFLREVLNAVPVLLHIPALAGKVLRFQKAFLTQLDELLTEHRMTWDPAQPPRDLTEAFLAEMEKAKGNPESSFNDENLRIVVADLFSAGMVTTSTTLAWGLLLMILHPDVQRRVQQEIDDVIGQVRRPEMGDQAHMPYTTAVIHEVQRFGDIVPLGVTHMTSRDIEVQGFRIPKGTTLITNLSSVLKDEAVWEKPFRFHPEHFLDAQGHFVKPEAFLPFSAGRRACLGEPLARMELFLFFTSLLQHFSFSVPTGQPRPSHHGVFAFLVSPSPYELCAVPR
(Reporter assays use an easily measured gene product as a stand-in for the process of interest.)

The target in experiment [6] is Cytochrome P450 2C19 (Homo sapiens) (UniProt P33261). Nature of the experiment: Cytochrome P450 Family 2 Subfamily C Member 19 (CYP2C19) small molecule antagonists: luciferase reporter qHTS assay (AID 1671197). Note: nearly all actives have a fitted effect of over 65% in size. Note: potency is the fitted concentration of half-maximal effect. In outline: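 Luminescent readout of CYP2C19 activity: luciferin product detected 20 min after adding detection reagent. Before that, compound and enzyme-substrate mix preincubated 10 min at room temperature; NADPH-regenerating system started a 1 h, 37C reaction. Ketoconazole as positive control.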
Sequence of Cytochrome P450 2C19 (Homo sapiens) (P33261 whole entry, looked up): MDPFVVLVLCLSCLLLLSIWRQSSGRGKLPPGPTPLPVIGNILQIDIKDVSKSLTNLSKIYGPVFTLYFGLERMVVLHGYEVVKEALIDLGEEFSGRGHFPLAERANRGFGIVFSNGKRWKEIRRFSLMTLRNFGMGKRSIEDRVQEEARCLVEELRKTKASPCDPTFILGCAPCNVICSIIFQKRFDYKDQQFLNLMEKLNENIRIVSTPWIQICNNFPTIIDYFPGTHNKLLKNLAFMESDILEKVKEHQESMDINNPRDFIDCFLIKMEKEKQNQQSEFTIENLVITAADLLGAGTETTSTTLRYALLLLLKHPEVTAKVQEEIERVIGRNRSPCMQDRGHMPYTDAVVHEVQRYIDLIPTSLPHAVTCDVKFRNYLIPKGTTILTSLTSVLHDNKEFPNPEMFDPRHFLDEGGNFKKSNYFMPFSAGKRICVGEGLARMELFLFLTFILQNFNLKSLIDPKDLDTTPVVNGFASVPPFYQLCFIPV

The target of experiment [7] is Voltage-gated inwardly rectifying potassium channel KCNH2 (Homo sapiens) (UniProt Q12809). As to the kind of experiment: Human Ether-a-go-go-Related Gene (hERG) channel small molecule antagonists: fluorescence cell-based qHTS assay (AID 1671200). Note: nearly all actives have a fitted effect of over 50% in size. Note: potency is the fitted concentration of half-maximal effect. In outline: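 Channel function was assessed by thallium flux. Cells seeded the previous day and kept at 37 C took up FluxOR II dye over 1 h in the dark at room temperature, then sat another 10 min before stimulation.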
Sequence of Voltage-gated inwardly rectifying potassium channel KCNH2 (Homo sapiens) (Q12809 whole entry, looked up): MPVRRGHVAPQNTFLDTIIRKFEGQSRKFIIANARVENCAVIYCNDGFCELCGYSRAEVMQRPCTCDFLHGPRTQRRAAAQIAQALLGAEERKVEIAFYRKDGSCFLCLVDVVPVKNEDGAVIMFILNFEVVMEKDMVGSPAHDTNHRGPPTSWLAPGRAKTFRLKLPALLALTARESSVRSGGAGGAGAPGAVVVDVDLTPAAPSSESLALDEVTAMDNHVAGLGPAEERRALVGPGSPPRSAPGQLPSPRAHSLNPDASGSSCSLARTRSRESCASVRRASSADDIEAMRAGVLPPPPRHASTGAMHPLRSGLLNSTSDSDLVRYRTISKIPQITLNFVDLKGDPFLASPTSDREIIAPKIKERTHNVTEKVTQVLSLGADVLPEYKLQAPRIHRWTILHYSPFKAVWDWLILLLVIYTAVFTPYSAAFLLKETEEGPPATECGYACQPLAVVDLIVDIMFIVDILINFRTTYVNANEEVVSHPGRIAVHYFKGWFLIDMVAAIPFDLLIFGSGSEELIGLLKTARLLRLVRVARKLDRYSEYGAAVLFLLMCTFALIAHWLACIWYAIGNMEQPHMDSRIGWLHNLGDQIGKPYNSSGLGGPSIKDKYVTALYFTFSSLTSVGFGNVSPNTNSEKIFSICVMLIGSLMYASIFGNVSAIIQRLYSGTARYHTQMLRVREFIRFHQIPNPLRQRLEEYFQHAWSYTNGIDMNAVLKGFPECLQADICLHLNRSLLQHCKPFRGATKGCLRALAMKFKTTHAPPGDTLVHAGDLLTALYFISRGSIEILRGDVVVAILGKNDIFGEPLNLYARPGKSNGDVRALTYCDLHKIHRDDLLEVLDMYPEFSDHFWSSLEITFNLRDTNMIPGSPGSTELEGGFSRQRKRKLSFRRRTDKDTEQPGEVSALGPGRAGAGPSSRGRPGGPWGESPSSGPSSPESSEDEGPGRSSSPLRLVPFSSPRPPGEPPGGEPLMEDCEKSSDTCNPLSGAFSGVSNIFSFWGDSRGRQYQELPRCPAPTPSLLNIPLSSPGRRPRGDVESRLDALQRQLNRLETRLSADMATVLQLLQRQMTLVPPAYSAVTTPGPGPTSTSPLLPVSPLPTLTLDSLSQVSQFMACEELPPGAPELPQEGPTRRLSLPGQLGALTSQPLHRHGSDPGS
Background: Block of hERG is tested as a sign of cardiac risk.

The target of experiment [8] is Cytochrome P450 3A4 (Homo sapiens) (UniProt P08684). As to the kind of experiment: Cytochrome P450 Family 3 Subfamily A Member 4 (CYP3A4) small molecule antagonists: luciferase reporter qHTS assay (AID 1671201). Note: nearly all actives have a fitted effect of over 50% in size. Note: potency is the fitted concentration of half-maximal effect. In a few lines: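 Compounds in DMSO were pin-transferred onto CYP3A4 enzyme-substrate mix and held 10 min at room temperature. NADPH regenerating solution started the reaction for 1 h; luciferin detection reagent stopped it, and luminescence was read after 20 min.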
Sequence of Cytochrome P450 3A4 (Homo sapiens) (P08684 whole entry, looked up): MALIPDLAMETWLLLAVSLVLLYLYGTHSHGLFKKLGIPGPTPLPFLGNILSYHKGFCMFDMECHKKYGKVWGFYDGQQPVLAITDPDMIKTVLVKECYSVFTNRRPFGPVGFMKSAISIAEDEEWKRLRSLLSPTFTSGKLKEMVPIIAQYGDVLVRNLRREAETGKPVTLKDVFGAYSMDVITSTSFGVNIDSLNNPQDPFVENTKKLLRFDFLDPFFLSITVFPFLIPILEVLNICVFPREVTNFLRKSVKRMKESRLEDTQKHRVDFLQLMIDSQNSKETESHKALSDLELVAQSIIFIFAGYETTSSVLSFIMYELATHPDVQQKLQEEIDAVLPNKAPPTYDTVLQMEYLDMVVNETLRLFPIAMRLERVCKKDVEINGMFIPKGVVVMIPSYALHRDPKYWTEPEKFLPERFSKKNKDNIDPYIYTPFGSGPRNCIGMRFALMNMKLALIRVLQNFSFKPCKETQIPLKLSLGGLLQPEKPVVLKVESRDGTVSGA

For experiment [9], the target named is Cytochrome P450 2C9 (Homo sapiens) (UniProt P11712). Nature of the experiment: Cytochrome P450 Family 2 Subfamily C Member 9 (CYP2C9) small molecule antagonists: luciferase reporter qHTS assay (AID 1671198). Note: nearly all actives have a fitted effect of over 50% in size. Note: potency is the fitted concentration of half-maximal effect. In a few lines: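 P450-Glo proluciferin substrate with CYP2C9 enzyme; 10 min RT preincubation, then NADPH regeneration 1 h at 37C; luciferin detection reagent 20 min RT, luminescence in relative luminescence units.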
Sequence of Cytochrome P450 2C9 (Homo sapiens) (P11712 whole entry, looked up): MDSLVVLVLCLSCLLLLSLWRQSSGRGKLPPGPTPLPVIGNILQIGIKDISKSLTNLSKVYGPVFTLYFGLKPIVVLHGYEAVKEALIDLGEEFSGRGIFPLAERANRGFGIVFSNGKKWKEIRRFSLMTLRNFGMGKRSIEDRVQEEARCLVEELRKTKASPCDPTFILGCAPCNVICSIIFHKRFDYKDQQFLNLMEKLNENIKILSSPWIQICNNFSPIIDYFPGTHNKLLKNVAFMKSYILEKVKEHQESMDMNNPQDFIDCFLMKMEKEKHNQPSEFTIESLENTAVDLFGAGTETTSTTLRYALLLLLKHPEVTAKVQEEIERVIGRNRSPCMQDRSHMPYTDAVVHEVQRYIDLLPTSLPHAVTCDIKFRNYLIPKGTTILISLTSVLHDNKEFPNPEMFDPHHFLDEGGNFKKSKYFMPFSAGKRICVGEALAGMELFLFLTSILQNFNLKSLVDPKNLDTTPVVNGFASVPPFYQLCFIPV

The target in experiment [10] is Cytochrome P450 1A2 (Homo sapiens) (UniProt P05177). Nature of the experiment: Cytochrome P450 Family 1 Subfamily A Member 2 (CYP1A2) small molecule antagonists: luciferase reporter qHTS assay (AID 1671199). Note: nearly all actives have a fitted effect of over 50% in size. Note: potency is the fitted concentration of half-maximal effect. In outline: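 Steps: enzyme-substrate mix dispensed; test compounds and furafylline control pinned in; 10 min room temperature; NADPH regeneration solution added, 1 h; reaction stopped with luciferin detection reagent; luminescence read after 20 min.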
Sequence of Cytochrome P450 1A2 (Homo sapiens) (P05177 whole entry, looked up): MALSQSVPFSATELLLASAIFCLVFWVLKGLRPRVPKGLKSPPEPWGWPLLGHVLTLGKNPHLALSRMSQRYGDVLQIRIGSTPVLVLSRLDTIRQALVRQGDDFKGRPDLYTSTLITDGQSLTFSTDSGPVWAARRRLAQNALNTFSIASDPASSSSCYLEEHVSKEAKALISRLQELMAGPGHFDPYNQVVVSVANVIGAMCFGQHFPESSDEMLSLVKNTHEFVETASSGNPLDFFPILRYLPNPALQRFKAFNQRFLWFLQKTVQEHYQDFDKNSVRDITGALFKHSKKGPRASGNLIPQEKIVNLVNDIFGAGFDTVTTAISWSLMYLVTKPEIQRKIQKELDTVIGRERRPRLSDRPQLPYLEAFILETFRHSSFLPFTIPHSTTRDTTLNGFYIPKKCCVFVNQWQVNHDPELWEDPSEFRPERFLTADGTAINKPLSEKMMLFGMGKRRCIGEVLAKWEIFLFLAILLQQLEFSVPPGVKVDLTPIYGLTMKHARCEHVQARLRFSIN

Experiment [11] concerns the target Nuclear receptor subfamily 1 group I member 2 (Rattus norvegicus) (UniProt Q9R1A7). Nature of the experiment: Rat pregnane X receptor (rPXR) activation by small molecules, qHTS assay (AID 1346983). Note: nearly all actives have a fitted effect of over 20% in size. Particulars: rPXR luciferase reporter cells, One-Glo luminescence, 24 h; max activation: active compounds read high. In a few lines:
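Cell-based rPXR activation assay: rPXR cells, 2,000 per well, rested 5hr at 37 C, then exposed to compounds in DMSO for 24 hr at 37 C. Luciferase activity read by One-Glo luminescence after 30 min at room temperature.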

Experiment [12] addresses Nuclear receptor subfamily 1 group I member 2 (Homo sapiens) (UniProt O75469). As to the kind of experiment: CYP3A4 induction through human pregnane X receptor (PXR) by small molecules, qHTS assay (AID 1346984). Note: nearly all actives have a fitted effect of over 40% in size. Note: potency is the fitted concentration of half-maximal effect. In outline:
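Induction measured in HepG2-based DPX-2 cells co-expressing human PXR and a CYP3A4 promoter-driven luciferase. After a 24-hour compound exposure, cells received CYP3A4 luciferin substrate at 3uM final for 3 hours, and light output was then recorded.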

Experiment [13] has the same target. Nature of the experiment: Human pregnane X receptor (PXR) activation by small molecules, qHTS assay (AID 1346985). Note: nearly all actives have a fitted effect of over 40% in size. Note: potency is the fitted concentration of half-maximal effect. In outline: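 DPX-2 cells (HepG2 co-transfected with a PXR response element and a CYP3A4-promoter luciferase construct) were seeded at 2,000 per well, rested 5 hr at 37C, then exposed to DMSO-dissolved compounds for 24 hr. Activation was read as luciferase luminescence.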

Values without a mark were called inactive. Records with an inconclusive call do not appear. The source made the active and inactive calls. Calls come from the whole dose curve; as a rule, active = well fitted curve in the direction sought with a large enough effect in the repeat runs; inconclusive = weak or mixed curves; inactive = no such curve, though single readings can be large; an effect the other way counts as inactive or inconclusive.
% is set by controls: 0 for no effect and ±100 for the full control effect.

Sequence of Nuclear receptor subfamily 1 group I member 2 (Rattus norvegicus) (Q9R1A7 whole entry, looked up): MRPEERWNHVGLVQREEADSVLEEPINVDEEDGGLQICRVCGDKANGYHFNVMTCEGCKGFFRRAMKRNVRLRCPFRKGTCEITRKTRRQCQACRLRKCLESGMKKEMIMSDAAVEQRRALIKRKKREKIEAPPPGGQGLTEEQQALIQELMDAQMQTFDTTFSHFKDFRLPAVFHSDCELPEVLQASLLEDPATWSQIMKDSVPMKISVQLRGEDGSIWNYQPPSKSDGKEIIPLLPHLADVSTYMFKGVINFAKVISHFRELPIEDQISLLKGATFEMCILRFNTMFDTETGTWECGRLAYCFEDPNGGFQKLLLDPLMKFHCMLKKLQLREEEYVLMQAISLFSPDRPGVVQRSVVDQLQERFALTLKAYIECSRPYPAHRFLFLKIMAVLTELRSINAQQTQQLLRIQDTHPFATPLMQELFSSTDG

For `ICCc1ccccc1`, the Potency result in [1], in [2], in experiment [4], in [7] and in [8] was “inactive” throughout. In experiment [3], the outcome was inactive. Moreover, the Potency in experiment [5] is 6.95 µM (active); in experiment [6] it was 78 µM (active).

As for `O=S(=O)(O)C(F)(F)F`, the Potency result in experiment [1], in experiment [2], in experiment [4], in [6], in [9] and in experiment [10] was “inactive” in each case. Besides, in [7], the Potency entry is “inactive”. Besides, in experiment [3], the compound was classed as inactive.

Regarding `CCOC(=O)[C@H](CCc1ccccc1)N[C@@H](C)C(=O)N1Cc2cc(OC)c(OC)cc2C[C@H]1C(=O)O`, the Potency entry in [1], in [2], in [4], in experiment [12], in [5] and in [10] was “inactive” each time. The Potency result in experiment [7] was “inactive”. In addition, the outcome in [3] was inactive. Moreover, the max activation in experiment [11] was -0.0593%. Also, the Potency in experiment [9] is 15.5 µM (active).

For the compound `CN1CCC[C@@H]1Cc1c[nH]c2ccc(CCS(=O)(=O)c3ccccc3)cc12`, the Potency result in experiment [1], in experiment [2], in experiment [4], in experiment [6] and in experiment [10] was “inactive” each time. Also, the result in [3] was inactive. In [11], the max activation was 0.279%. Also, the Potency was 13.8 µM (active) in experiment [5] and 17.4 µM (active) in experiment [9].

Turning to `CC(=O)Nc1ccc(C)c(Cl)c1`, the Potency result in experiment [1], in experiment [2], in experiment [4], in [5], in experiment [9] and in experiment [7] was “inactive” in each case. Further, the call in experiment [3] was inactive. The Potency in experiment [6] is 22.4 µM (active); in experiment [10], 8.94 µM (active); in experiment [8], 39.9 µM (active).

For the compound `COC(=O)N[C@H](C(=O)N[C@@H](Cc1ccccc1)[C@@H](O)CN(Cc1ccc(-c2ccccn2)cc1)NC(=O)[C@@H](NC(=O)OC)C(C)(C)C)C(C)(C)C`, the Potency entry in [1], in [2], in experiment [4], in experiment [10] and in experiment [7] was “inactive” throughout. In [3], the call was inactive. Moreover, the Potency in experiment [6] is 34.7 µM (active); in experiment [9], 15.5 µM (active).

`CN1CCN(c2c(F)cc3c(=O)c(C(=O)O)cn4c3c2SCC4)CC1`: the Potency result in [1], in experiment [2], in [4], in [12], in [13] and in [6] was “inactive” in each case. Further, the Potency result in [10] and in [7] was “inactive” throughout. Further, the outcome in experiment [3] was inactive. Moreover, in experiment [11], the max activation is -4.92%.

Turning to `Clc1cccc(-c2cc(Cl)cc(Cl)c2)c1`, the Potency entry in [1], in experiment [2], in experiment [4], in experiment [5], in [7] and in experiment [8] was “inactive” throughout. For the same compound, in experiment [3], the result was inactive. Moreover, the results for the Potency in experiment [6], in experiment [9] and in experiment [10] were 30.6 µM (active), 38.5 µM (active) and 21.7 µM (active), respectively.

With `CC(C)c1ccccc1`, the Potency result in experiment [1], in experiment [2], in experiment [4], in experiment [5], in [6] and in experiment [9] was “inactive” each time. Further, the Potency entry in experiment [10], in experiment [7] and in experiment [8] was “inactive” throughout. In addition, in experiment [3], the call was inactive.

As to `O=[N+]([O-])c1nccn1CO[C@@H](CO)[C@H](O)CO`, the Potency entry in experiment [1], in [2], in experiment [4], in experiment [6], in experiment [9] and in experiment [10] was “inactive” in each case. For the same compound, the Potency result in [7] and in [8] was “inactive” in each case. Besides, in experiment [3], the outcome was inactive. In experiment [5], the Potency is 38.9 µM (active).

With `OCCN(CCO)CCN(CCO)CCO`, the Potency result in experiment [1], in experiment [2], in experiment [4], in experiment [5], in experiment [6] and in experiment [9] was “inactive” in each case. Moreover, the Potency entry in experiment [10], in experiment [7] and in experiment [8] was “inactive” throughout. Also, the call in [3] was inactive.

`CCCCNc1ccc(C(=O)OCCN(CC)CC)cc1`: the Potency result in [1], in experiment [2], in [4], in [6] and in [8] was “inactive” in each case. Also, the outcome in experiment [3] was inactive. In addition, the Potency in experiment [5] is 3.89 µM (active).

On to `CCc1cc(Cl)c(OC)c(C(=O)NC[C@@H]2CCCN2CC)c1O`, for which the Potency result in experiment [1], in [2], in experiment [4], in experiment [6], in experiment [9] and in experiment [8] was “inactive” each time. Besides, the compound was called inactive in experiment [3]. Besides, the Potency was 15.8 µM (active) in [12]; 25.1 µM (active) in experiment [13]; 0.617 µM (active) in [5]; 12.9 µM (active) in experiment [10]; 6.74 µM (active) in [7].

In the case of `OCCN1CCN(CCO)CC1`, the Potency result in experiment [1], in experiment [2], in [4], in experiment [6], in experiment [9] and in experiment [10] was “inactive” each time. The Potency result in [7] and in [8] was “inactive” each time. For the same compound, in [3], the outcome was inactive.

Consider `CN1CCN(N)CC1`, for which the Potency entry in experiment [1], in experiment [2], in experiment [4], in [5], in experiment [6] and in experiment [9] was “inactive” in each case. Also, the Potency result in experiment [10], in [7] and in [8] was “inactive” each time. In addition, in experiment [3], the compound was classed as inactive.

As to `O=C(CCCl)NCc1ccccc1`, the Potency entry in [1], in [2], in [4], in experiment [5], in [6] and in experiment [9] was “inactive” in each case. Besides, the Potency result in experiment [7] and in [8] was “inactive” throughout. The compound was called inactive in experiment [3].

Values taken from PubChem BioAssay (Tox21).
